# From paper PMC8384837, “Expanding the binding specificity for RNA recognition by a PUF domain”
# Changes are numbered by the printed parent chain.
# Legend:
# Experiment in all cases: yeast three-hybrid, YBZ-1, SC-Leu-His + 0.5 mM 3-AT, 4 days
# Conditions in all cases: tags: N-Gal4 AD-HA kept; label: inside an RPR1-promoter hybrid RNA with tandem MS2 sites; ssRNA
# [1] = biological target: PUM1 PUF domain R1-RSV (Homo sapiens, UniProt Q14671 828-1176, S863R;R864S;Q867V)
# How it was run: (§1)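 The interaction score is the logarithmic change in variant frequency from input to selection. It uses log2, with a pseudocount of 1 for absent variants, and frequencies came from PCR-amplified, Illumina-sequenced repeat regions. The libraries were Pumilio-1 PUF domains randomized at the three base-contacting residues per repeat, co-expressed with matching RNA elements in strain YBZ-1 (LexA–MS2 coat fusion, HIS3 reporter). Plating lasted four days on SC-Leu (input) or SC-Leu-His + 0.5 mM 3-AT (selection).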
# [2] = biological target: PUM1 PUF domain R1-KLM (Homo sapiens, UniProt Q14671 828-1176, S863K;R864L;Q867M)
# How it was run: as §1
# [3] = biological target: PUM1 PUF domain R7-GRR (Homo sapiens, UniProt Q14671 828-1176, S1079G;N1080R;E1083R)
# How it was run: as §1
# [4] = biological target: PUM1 PUF domain R7-GSK (Homo sapiens, UniProt Q14671 828-1176, S1079G;N1080S;E1083K)
# How it was run: as §1
# [5] = biological target: PUM1 PUF domain R8-LYA (Homo sapiens, UniProt Q14671 828-1176, N1122L;Q1126A)
# How it was run: as §1
# [6] = biological target: PUM1 PUF domain R1-GLQ (Homo sapiens, UniProt Q14671 828-1176, S863G;R864L)
# How it was run: as §1
# [7] = biological target: PUM1 PUF domain R4-CFP (Homo sapiens, UniProt Q14671 828-1176, N971C;H972F;Q975P)
# How it was run: as §1
# [8] = biological target: PUM1 PUF domain R3-VHW (Homo sapiens, UniProt Q14671 828-1176, C935V;R936H;Q939W)
# How it was run: as §1
# [9] = biological target: PUM1 PUF domain R3-VWF (Homo sapiens, UniProt Q14671 828-1176, C935V;R936W;Q939F)
# How it was run: as §1
# [10] = biological target: PUM1 PUF domain R5-KSL (Homo sapiens, UniProt Q14671 828-1176, C1007K;R1008S;Q1011L)
# How it was run: as §1
# [11] = biological target: T1, PUM1 PUF domain R6-HRK (Homo sapiens, UniProt Q14671 828-1176, N1043H;Y1044R;Q1047K)
# T1 sequence: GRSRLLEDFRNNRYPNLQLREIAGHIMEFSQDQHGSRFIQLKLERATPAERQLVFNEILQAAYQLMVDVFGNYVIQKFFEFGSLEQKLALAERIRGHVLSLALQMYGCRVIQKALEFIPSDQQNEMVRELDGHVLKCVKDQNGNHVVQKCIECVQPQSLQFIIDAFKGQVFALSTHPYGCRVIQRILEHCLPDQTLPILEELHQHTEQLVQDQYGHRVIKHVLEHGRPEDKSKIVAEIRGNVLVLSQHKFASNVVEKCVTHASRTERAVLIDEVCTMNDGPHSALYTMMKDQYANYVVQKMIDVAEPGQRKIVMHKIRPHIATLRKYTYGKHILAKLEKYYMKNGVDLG
# How it was run: as §1
# [12] = biological target: T2, PUM1 PUF domain R6-FWL (Homo sapiens, UniProt Q14671 828-1176, N1043F;Y1044W;Q1047L)
# T2 sequence: T1 sequence with H216F, R217W, K220L
# How it was run: as §1
# [13] = biological target: PUM1 PUF domain R3-CRH (Homo sapiens, UniProt Q14671 828-1176, Q939H)
# How it was run: as §1
# [14] = biological target: PUM1 PUF domain R5-PRG (Homo sapiens, UniProt Q14671 828-1176, C1007P;Q1011G)
# How it was run: as §1
# [15] = biological target: PUM1 PUF domain R5-RRV (Homo sapiens, UniProt Q14671 828-1176, C1007R;Q1011V)
# How it was run: as §1
# [16] = biological target: PUM1 PUF domain R3-RAS (Homo sapiens, UniProt Q14671 828-1176, C935R;R936A;Q939S)
# How it was run: as §1
# Sequence of PUM1 PUF domain R3-RAS (Q14671 828-1176 C935R/R936A/Q939S): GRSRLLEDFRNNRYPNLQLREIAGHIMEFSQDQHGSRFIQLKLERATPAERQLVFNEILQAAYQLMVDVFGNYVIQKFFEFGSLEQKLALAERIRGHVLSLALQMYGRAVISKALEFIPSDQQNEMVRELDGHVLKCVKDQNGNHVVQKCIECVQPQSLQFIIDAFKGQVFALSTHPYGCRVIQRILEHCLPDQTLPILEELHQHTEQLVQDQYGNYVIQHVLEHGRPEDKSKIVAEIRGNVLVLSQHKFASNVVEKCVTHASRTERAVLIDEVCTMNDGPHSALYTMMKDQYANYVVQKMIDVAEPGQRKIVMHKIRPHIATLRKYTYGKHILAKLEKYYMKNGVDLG
# Sequence of PUM1 PUF domain R1-KLM (Q14671 828-1176 S863K/R864L/Q867M): as the sequence (Q14671 828-1176 C935R/R936A/Q939S) above, with S36K, R37L, Q40M, R108C, A109R, S112Q counted along it
# Sequence of PUM1 PUF domain R7-GRR (Q14671 828-1176 S1079G/N1080R/E1083R): as the sequence (Q14671 828-1176 C935R/R936A/Q939S) above, with R108C, A109R, S112Q, S252G, N253R, E256R counted along it
# Sequence of PUM1 PUF domain R7-GSK (Q14671 828-1176 S1079G/N1080S/E1083K): as the sequence (Q14671 828-1176 C935R/R936A/Q939S) above, with R108C, A109R, S112Q, S252G, N253S, E256K counted along it
sequence,measurement,setting,value
GGCUAGAACUAGUGGAUCCCCCGGCGCCCGGCGGCUCGAGCCCGGGUAAGUGUAAAUCGUCUGCAUGCCGCCGGGCGCCAUGCCUGCAGGUCGACUCUAGAAAACAUG,binding signal,[1],3.6 log2 enrichment (interaction score)
same,binding signal,[2],3.89 log2 enrichment (interaction score)
GGCUAGAACUAGUGGAUCCCCCGGCGCCCGGCGGCUCGAGCCCGGGUAAGUUUAAAUAGUCUGCAUGCCGCCGGGCGCCAUGCCUGCAGGUCGACUCUAGAAAACAUG,binding signal,[3],5.06 log2 enrichment (interaction score)
same,binding signal,[4],4.61 log2 enrichment (interaction score)
GGCUAGAACUAGUGGAUCCCCCGGCGCCCGGCGGCUCGAGCCCGGGUAAGCGUAAAUAGUCUGCAUGCCGCCGGGCGCCAUGCCUGCAGGUCGACUCUAGAAAACAUG,binding signal,[5],2.77 log2 enrichment (interaction score)
GGCUAGAACUAGUGGAUCCCCCGGCGCCCGGCGGCUCGAGCCCGGGUAAGUGUAAAUUGUCUGCAUGCCGCCGGGCGCCAUGCCUGCAGGUCGACUCUAGAAAACAUG,binding signal,[1],2.17 log2 enrichment (interaction score)
same,binding signal,[6],2.93 log2 enrichment (interaction score)
GGCUAGAACUAGUGGAUCCCCCGGCGCCCGGCGGCUCGAGCCCGGGUAAGUGUACAUAGUCUGCAUGCCGCCGGGCGCCAUGCCUGCAGGUCGACUCUAGAAAACAUG,binding signal,[7],2.19 log2 enrichment (interaction score)
GGCUAGAACUAGUGGAUCCCCCGGCGCCCGGCGGCUCGAGCCCGGGUAAGUGUAAAUAGUCUGCAUGCCGCCGGGCGCCAUGCCUGCAGGUCGACUCUAGAAAACAUG,binding signal,[8],3.99 log2 enrichment (interaction score)
same,binding signal,[9],5.2 log2 enrichment (interaction score)
same,binding signal,[10],0.96 log2 enrichment (interaction score)
same,binding signal,[7],5.06 log2 enrichment (interaction score)
same,binding signal,[5],1.25 log2 enrichment (interaction score)
same,binding signal,[11],2.98 log2 enrichment (interaction score)
same,binding signal,[12],5.31 log2 enrichment (interaction score)
same,binding signal,[13],3.86 log2 enrichment (interaction score)
same,binding signal,[14],3.3 log2 enrichment (interaction score)
same,binding signal,[15],2.01 log2 enrichment (interaction score)
GGCUAGAACUAGUGGAUCCCCCGGCGCCCGGCGGCUCGAGCCCGGGUAAGUGUAAUUAGUCUGCAUGCCGCCGGGCGCCAUGCCUGCAGGUCGACUCUAGAAAACAUG,binding signal,[9],2.85 log2 enrichment (interaction score)
same,binding signal,[16],3.67 log2 enrichment (interaction score)
